From publication PMC7819943, “Rice protein-binding microarrays: a tool to detect cis-acting elements near promoter regions in rice”
Over roughly 68,000 sequences, “fluorescence intensity (a.u.)” has its median near 9,100; the highest 2% begin near 16,000. Many of the other results were omitted from the sample, so the highest values are more common in it than they were.

Each sequence was assayed against OsWRKY34 (Oryza sativa, UniProt Q0JBA9 1-250) (assay: protein-binding microarray (RPBM); PBS, 2% BSA, 51.3 ng/ul salmon testes DNA, 50 uM zinc acetate, 200 nM TF, 25 C, 1 h; high values mean tight binding). Details: protein: recombinant; tags: N-terminal polyhistidine and DsRed monomer fusion (pET32a); label: CyDye5-dUTP incorporated in the synthesized complementary strand; 3' TTTTT single-stranded linker to array surface; dsDNA, one strand shown.
Chain of OsWRKY34 (Q0JBA9 entry or part of it): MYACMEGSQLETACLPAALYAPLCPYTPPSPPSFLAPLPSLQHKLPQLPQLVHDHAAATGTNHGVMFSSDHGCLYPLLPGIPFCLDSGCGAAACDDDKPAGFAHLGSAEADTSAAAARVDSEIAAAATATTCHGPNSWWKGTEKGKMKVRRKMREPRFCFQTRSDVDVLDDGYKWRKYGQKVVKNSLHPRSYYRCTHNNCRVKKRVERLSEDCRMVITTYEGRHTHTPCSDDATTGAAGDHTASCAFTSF
Procedure, shortened: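 For the binding signal, per-feature fluorescence intensity was read in arbitrary units on an Axon 4000B scanner. Before scanning, a 2% BSA-blocked custom Agilent array made double-stranded with Cy5-dUTP was washed after 1 h at 25 °C with 200 nM protein and 50 µM zinc acetate. The proteins were Ni–NTA-purified transcription factors with N-terminal polyhistidine and DsRed fusions, expressed in E. coli BL21-CodonPlus.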
In the case of “GTATTGCAATTTTTTTTTGTTTGTGTTGTATCTGTTCTCTCGGAGTCACCTAGTGCAG”, the binding signal is reported as 8110 fluorescence intensity (a.u.). For “AAGCTAGTCAAACCGTTGACTACCACTGTCTTTGTTGCGCCGGAGTCACCTAGTGCAG”, the binding signal was 16800 fluorescence intensity (a.u.). “CATCGCCTCCGCTTCTGCTTTTTTTTTTCTTTTTTCTCGTCGGAGTCACCTAGTGCAG” was tested, and the binding signal was 10200 fluorescence intensity (a.u.). With “GTCAAACATGTGCTAAAAAGTCAACGGTGTCAAACATTTCCGGAGTCACCTAGTGCAG” the binding signal was 17400 fluorescence intensity (a.u.). With “TCCCACCCGTTTTTATTTTTCTCGGTGGTTAACTTATCTTCGGAGTCACCTAGTGCAG” the binding signal was 8170 fluorescence intensity (a.u.). With “GACCATTATGTTAACTTGGATTAGGGGTAGGCTAGAGATTCGGAGTCACCTAGTGCAG” the binding signal was 11000 fluorescence intensity (a.u.). “CCGTCGTGCTGCGCCCTTCAATTTGTTGGTCTCGCTCGCCCGGAGTCACCTAGTGCAG” was tested, and the binding signal was 8490 fluorescence intensity (a.u.). “AATGTGGTGGTGGTGGTGGTGAACGGAGGAGGGAGGGAGCCGGAGTCACCTAGTGCAG” was tested, and the binding signal was 13000 fluorescence intensity (a.u.). With “TTGCAACGGATTTTACTGGGCTTATGGGCTTCTTTTATTGCGGAGTCACCTAGTGCAG” the binding signal was 9700 fluorescence intensity (a.u.). In the case of “ACCACCGCCGCGGCGGCGTCGCCCACGCCGTGCCGCCCCGCGGAGTCACCTAGTGCAG”, the binding signal is reported as 8160 fluorescence intensity (a.u.). “ATTTTGTTTCTCCTTGGTTGGTTTTGCTTCACCTAGATCACGGAGTCACCTAGTGCAG” was tested, and the binding signal was 11200 fluorescence intensity (a.u.). “GAGAGGATGGAGGTGGATGAGGGAGAGGGGCGGGAGACCGCGGAGTCACCTAGTGCAG” was tested, and the binding signal was 9460 fluorescence intensity (a.u.). With “GGGATATATCCTTTGACCGGTCAAACCTCGCGACTTCTTCCGGAGTCACCTAGTGCAG” the binding signal was 18800 fluorescence intensity (a.u.). With “GAGGTGGTGGTGGTGGTGGTGGATGGCGCCCTGCTTTGACCGGAGTCACCTAGTGCAG” the binding signal was 23500 fluorescence intensity (a.u.). For “TGTCCGGTATTTTAAGTTTAGGGTGAGTAATATCTGGTTTCGGAGTCACCTAGTGCAG”, the binding signal was 10600 fluorescence intensity (a.u.). With “TTTCATTATACATATAGTTTTACATATTTCACAAAATTTTCGGAGTCACCTAGTGCAG” the binding signal was 8770 fluorescence intensity (a.u.). In the case of “CTGATTCGAACGCAGCCATAGTCACTCTTTCACTCTCACTCGGAGTCACCTAGTGCAG”, the binding signal is reported as 11000 fluorescence intensity (a.u.). In the case of “CTAGATTTTTTGGTGACATTTTTTAGTTGGTGTGCACGTGCGGAGTCACCTAGTGCAG”, the binding signal is reported as 10200 fluorescence intensity (a.u.). For “GCGGTGGAGAGTGGTGGGAGGTTGGGGAGAAGGCGGCGGCCGGAGTCACCTAGTGCAG”, the binding signal was 14800 fluorescence intensity (a.u.). In the case of “TATATATATATATATATATATATATATATATATGTGTGTGCGGAGTCACCTAGTGCAG”, the binding signal is reported as 18100 fluorescence intensity (a.u.). For “ATTTTTGTCTTGAGTTAACACCGTCACGTTGCCTTCACGGCGGAGTCACCTAGTGCAG”, the binding signal was 9960 fluorescence intensity (a.u.). “GCCGTTGACTTTTTAACACATGTTTGACCATTCGTCTTATCGGAGTCACCTAGTGCAG” was tested, and the binding signal was 60200 fluorescence intensity (a.u.). For “AGTTTTTTCCTTTTAATCTCCGACTTCACCGGGTTTTTTCCGGAGTCACCTAGTGCAG”, the binding signal was 8260 fluorescence intensity (a.u.). “TGCTTGTACAGTTTCCGGTTTCTTTGCCATTTCGTTTACACGGAGTCACCTAGTGCAG” was tested, and the binding signal was 20000 fluorescence intensity (a.u.). With “TATTGTATTGGGTTGGGCCTTTGTGGTTGTCTAATGAAGTCGGAGTCACCTAGTGCAG” the binding signal was 22300 fluorescence intensity (a.u.). In the case of “TACATTGTTAGTACTGTTTGGTGTAACTATTTTTTTATAACGGAGTCACCTAGTGCAG”, the binding signal is reported as 8180 fluorescence intensity (a.u.). “GCGATGTCGGTGTGTGGGTGGTGGTATATTTTTCCTTTTTCGGAGTCACCTAGTGCAG” was tested, and the binding signal was 18000 fluorescence intensity (a.u.). With “GGAGAGGGAGCGGGAGAGGGAGGATTGGAGGATGTGGGGACGGAGTCACCTAGTGCAG” the binding signal was 8940 fluorescence intensity (a.u.). For “CAACCTCTTGCTAACTTTCCTTTGAGTCTATCTCTCTCATCGGAGTCACCTAGTGCAG”, the binding signal was 10700 fluorescence intensity (a.u.). With “TGGCTTGGTCCGCTAGTTCCTAACATCATGACAGTATTTTCGGAGTCACCTAGTGCAG” the binding signal was 8280 fluorescence intensity (a.u.). “AATTCAACGCACGTCTCTTGTCCTGCACTTCTGCTATGCCCGGAGTCACCTAGTGCAG” was tested, and the binding signal was 11000 fluorescence intensity (a.u.). For “GGCGAGGGGAGAAGAGAAGAGGTGGGTGAGGTGGGGTTTCCGGAGTCACCTAGTGCAG”, the binding signal was 12800 fluorescence intensity (a.u.). With “GATTCATCGATCTTTTACGAGTACTATTTTTGTGATTATTCGGAGTCACCTAGTGCAG” the binding signal was 11300 fluorescence intensity (a.u.). For “GGATCTCGTTTGTCTGGTTTTCGTAAGTTGAGGGACGGGTCGGAGTCACCTAGTGCAG”, the binding signal was 8380 fluorescence intensity (a.u.). For “AGGAGAGGGGTTTACTCGGTTGAGGATTTTCTTGTTCTCACGGAGTCACCTAGTGCAG”, the binding signal was 8180 fluorescence intensity (a.u.). In the case of “AGGTGGAGGTGGAGGTGGAGGAGGGCGGCGGGTGGCGATGCGGAGTCACCTAGTGCAG”, the binding signal is reported as 16500 fluorescence intensity (a.u.). With “ATTTGATTTATTGTTAAATATACTTTCATGTACACATATACGGAGTCACCTAGTGCAG” the binding signal was 8240 fluorescence intensity (a.u.). In the case of “ATACGAGCCAAAGACCGTTGACAAGCTAGTCAACAGTCATCGGAGTCACCTAGTGCAG”, the binding signal is reported as 8910 fluorescence intensity (a.u.). With “TTGTTTTCTACTCCTAATACTCTTTTGTCTGTCTCATCTGCGGAGTCACCTAGTGCAG” the binding signal was 12400 fluorescence intensity (a.u.). “CAGGACTGCGTGCTCCTTCTCGTTGTTCCTTACTCACCTTCGGAGTCACCTAGTGCAG” was tested, and the binding signal was 9560 fluorescence intensity (a.u.). In the case of “TCTCTCTCTCTCTCTCTTCTCTTCTCTTTGTTTTCTTGTTCGGAGTCACCTAGTGCAG”, the binding signal is reported as 9940 fluorescence intensity (a.u.). In the case of “CCGCGCATTTTTTTGGTTCGAAATTCCTTTGCTAAGCAAACGGAGTCACCTAGTGCAG”, the binding signal is reported as 8380 fluorescence intensity (a.u.). In the case of “CGCTTTCCTCTCCGGCAACGACCTCGCAGCTGTGGCCACCCGGAGTCACCTAGTGCAG”, the binding signal is reported as 18600 fluorescence intensity (a.u.).
